Laboratory results published in PubChem BioAssay AID1159580 (chemical genetic matrix, 2015).
Values joined by “and” are separate entries in the source; they are usually repeats but may differ in a detail not shown here. Equal entries are not always repeated. The whole screen tested about 5,500 compounds, of which about 2,000 (36%) were called active. About 18% were inconclusive and are not listed. Cut-off read from the data, not from the text of the source: active = normalized growth mostly below about 0.91 (no sharp cut-off); inconclusive = no clear call, values can overlap the other calls; inactive = mostly above about 0.92. The list shows a part of the results.

Assay: chemical genetic growth profiling, strain panel (AID 1159580);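 note: tested at 20 µM; growth read once vehicle control cultures reached saturation at 30 °C; 1 = growth at the plate median or of vehicle wells; lower values mean less growth of the strain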
Settings: S. cerevisiae deletion strains, growth OD

Measured: normalized growth

O=P1(N(CCCl)CCCl)NCCCO1 (stereo not given)
inactive: locus YAL013W, strain DEP1, hits give low values 0.998 and 0.974 | locus YAL021C, strain ccr4, hits give low values 0.995 | locus YAL026C, strain drs2, hits give low values 0.981 | locus YAL030W, strain snc1, hits give low values 1.01 | locus YAL040C, strain CLN3, hits give low values 0.973 | locus YBL061C, strain skt5, hits give low values 1.01 | locus YBR009C, strain hhf1, hits give low values 1.01 | locus YBR021W, strain FUR4, hits give low values 1.02 | locus YBR023C, strain chs3, hits give low values 1.02 | locus YBR171W, strain sec66, hits give low values 1 | locus YBR229C, strain ROT2, hits give low values 1 | locus YBR231C, strain swc5, hits give low values 0.995 | locus YBR279W, strain paf1, hits give low values 1 | locus YCL011C, strain gbp2, hits give low values 1.01 | locus YCL016C, strain dcc1, hits give low values 1.04 | locus YCL029C, strain bik1, hits give low values 1.03 | locus YCL061C, strain MRC1 (second series), hits give low values 1 | locus YCL061C, strain MRC1, hits give low values 1 | locus YCL069W, strain vba3, hits give low values 0.995 | locus YCR088W, strain abp1, hits give low values 1 | locus YDL005C, strain med2, hits give low values 0.99 | locus YDL035C, strain GPR1, hits give low values 1.02 | locus YDL040C, strain nat1, hits give low values 0.998 | locus YDL074C, strain BRE1, hits give low values 1.03 | locus YDL101C, strain DUN1, hits give low values 1.01 | locus YDL185W, strain tfp1, hits give low values 1.01 | locus YDL192W, strain arf1, hits give low values 1.03 | locus YDR001C, strain nth1, hits give low values 0.992 | locus YDR069C, strain doa4, hits give low values 1 | locus YDR101C, strain arx1, hits give low values 1.02 | locus YDR137W, strain rgp1, hits give low values 1.01 | locus YDR150W, strain NUM1, hits give low values 0.996 | locus YDR159W, strain sac3, hits give low values 0.99 | locus YDR162C, strain NBP2, hits give low values 1.01 | locus YDR195W, strain ref2 0.977 | locus YDR297W, strain sur2, hits give low values 1.03 | locus YDR318W, strain mcm21, hits give low values 1.03 | locus YDR334W, strain swr1, hits give low values 0.994 | locus YDR335W, strain msn5, hits give low values 1.01 | locus YDR363W, strain ESC2, hits give low values 0.962 | locus YDR388W, hits give low values 1.02 | locus YDR392W, strain spt3, hits give low values 0.941 | locus YDR502C, strain sam2, hits give low values 1.06 | locus YEL003W, strain gim4, hits give low values 0.991 | locus YEL037C, strain rad23, hits give low values 0.984 | locus YEL061C, strain CIN8 (second series), hits give low values 0.98 | locus YEL061C, strain CIN8, hits give low values 1 | locus YER002W, strain NOP16, hits give low values 1.01 | locus YER015W, strain faa2, hits give low values 1.02 | locus YER016W, strain bim1, hits give low values 0.997 | locus YER110C, hits give low values 1.05 | locus YER111C, strain swi4, hits give low values 0.995 | locus YER155C, strain BEM2 (second series), hits give low values 0.936 | locus YER155C, strain BEM2, hits give low values 0.996 | locus YER167W, strain BCK2, hits give low values 1 | locus YFR010W, strain ubp6, hits give low values 0.971 | locus YGL078C, strain dbp3, hits give low values 1.03 | locus YGL086W, strain mad1, hits give low values 1.03 | locus YGL167C, strain pmr1, hits give low values 1.01 | locus YGL173C, strain kem1, hits give low values 1.01 | locus YGL227W, strain vid30, hits give low values 0.992 | locus YGL240W, strain doc1, hits give low values 0.983 | locus YGL248W, strain PDE1, hits give low values 1.01 | locus YGL253W, strain hxk2, hits give low values 0.987 | locus YGR078C, strain PAC10, hits give low values 0.988 | locus YGR135W, strain pre9, hits give low values 1.04 | locus YGR229C, strain SMI1, hits give low values 1 | locus YGR252W, strain gcn5, hits give low values 1.07 | locus YHR013C, strain ard1, hits give low values 1.03 | locus YHR027C, strain rpn1, hits give low values 1.01 | locus YHR030C, strain SLT2, hits give low values 1.01 and 0.994 | locus YHR079C, strain IRE1 (second series), hits give low values 1.03 | locus YHR079C, strain IRE1, hits give low values 0.991 | locus YHR094C, strain hxt1, hits give low values 1.03 | locus YHR129C, strain ARP1, hits give low values 1 | locus YHR142W, strain chs7, hits give low values 1.02 | locus YHR200W, strain rpn10, hits give low values 1.02 | locus YIL066C, strain RNR3, hits give low values 1.02 | locus YIL073C, strain SPO22, hits give low values 1.01 | locus YIL125W, strain kgd1, hits give low values 1.02 | locus YIR030C, strain dcg1, hits give low values 1.03 | locus YJL092W, strain hpr5, hits give low values 1.01 | locus YJL095W, strain BCK1 (second series), hits give low values 1.01 | locus YJL095W, strain BCK1, hits give low values 1.03 and 0.99 | locus YJL115W, strain asf1, hits give low values 0.994 | locus YJL129C, strain trk1, hits give low values 1.02 | locus YJL134W, strain LCB3, hits give low values 1.01 | locus YJL154C, strain vps35, hits give low values 0.988 | locus YJL164C, strain tpk1, hits give low values 1.01 | locus YJL166W, strain qcr8, hits give low values 1.03 | locus YJL168C, strain set2, hits give low values 1.02 | locus YJL187C, strain SWE1 (second series), hits give low values 1.01 | locus YJL187C, strain SWE1, hits give low values 1.02 | locus YJR043C, strain POL32, hits give low values 1.01 | locus YJR066W, strain TOR1, hits give low values 1 | locus YJR075W, strain HOC1, hits give low values 1 | locus YKL009W, strain mrt4, hits give low values 0.957 | locus YKL068W, hits give low values 1 | locus YKL160W, strain elf1, hits give low values 1.03 | locus YKR001C, strain vps1, hits give low values 1.03 | locus YKR026C, strain gcn3, hits give low values 0.993 | locus YKR091W, strain srl3, hits give low values 1.01 | locus YLL001W, strain dnm1, hits give low values 1.04 | locus YLL026W, hits give low values 1.01 | locus YLL041C, strain sdh2, hits give low values 0.991 | locus YLR027C, strain aat2, hits give low values 0.992 | locus YLR039C, strain RIC1, hits give low values 1.02 | locus YLR058C, strain SHM2, hits give low values 1.01 | locus YLR102C, strain apc9, hits give low values 1.02 | locus YLR113W, strain HOG1, hits give low values 0.994 | locus YLR221C, strain rsa3, hits give low values 1.07 | locus YLR258W, strain gsy2, hits give low values 1.01 | locus YLR262C, strain YPT6 (second series), hits give low values 1.01 | locus YLR262C, strain YPT6, hits give low values 1.01 | locus YLR268W, strain sec22, hits give low values 1.03 | locus YLR320W, strain mms22, hits give low values 1.05 | locus YLR330W, strain CHS5, hits give low values 1.01 | locus YLR342W, strain FKS1 (second series), hits give low values 1.02 | locus YLR342W, strain FKS1, hits give low values 1 | locus YLR357W, strain rsc2, hits give low values 0.984 | locus YLR370C, strain arc18, hits give low values 1.02 | locus YLR371W, strain rom2, hits give low values 1.02 | locus YLR384C, strain iki3, hits give low values 1 | locus YLR418C, strain cdc73, hits give low values 1.1 | locus YML016C, strain PPZ1, hits give low values 1 | locus YML032C, strain rad52, hits give low values 1.03 | locus YML120C, strain ndi1, hits give low values 1.04 | locus YML124C, strain tub3, hits give low values 1.04 | locus YMR058W, strain fet3, hits give low values 0.99 | locus YMR078C, strain ctf18, hits give low values 1.03 | locus YMR125W, strain sto1, hits give low values 0.981 | locus YMR129W, hits give low values 0.991 | locus YMR205C, strain PFK2, hits give low values 1.03 | locus YMR223W, strain ubp8, hits give low values 1.05 | locus YMR231W, strain pep5, hits give low values 0.997 | locus YMR263W, strain SAP30, hits give low values 1.01 and 1 | locus YMR307W, strain GAS1, hits give low values 1.03 and 0.994 | locus YNL067W, strain RPL9B, hits give low values 1.01 | locus YNL071W, strain lat1, hits give low values 0.991 | locus YNL128W, strain TEP1, hits give low values 1.02 and 0.983 | locus YNL175C, strain NOP13, hits give low values 0.989 | locus YNL183C, strain NPR1, hits give low values 0.946 | locus YNL197C, strain WHI3, hits give low values 0.976 | locus YNL209W, strain ssb2, hits give low values 1.01 | locus YNL224C, strain SQS1, hits give low values 0.995 | locus YNL233W, strain BNI4, hits give low values 1.02 | locus YNL248C, strain rpa49, hits give low values 0.914 | locus YNL250W, strain rad50, hits give low values 1.03 | locus YNL271C, strain bni1, hits give low values 1.02 | locus YNL298W, strain CLA4, hits give low values 1.04 | locus YNL307C, strain MCK1, hits give low values 1.02 | locus YNL322C, strain KRE1 (second series), hits give low values 1.01 | locus YNL322C, strain KRE1, hits give low values 0.996 | locus YNR049C, strain mso1, hits give low values 0.993 | locus YNR052C, strain pop2, hits give low values 1.02 | locus YOL147C, strain pex11, hits give low values 1.02 | locus YOR001W, strain rrp6, hits give low values 0.934 | locus YOR061W, strain CKA2, hits give low values 1.02 | locus YOR069W, strain VPS5, hits give low values 1.01 | locus YOR070C, strain gyp1, hits give low values 1.01 | locus YOR080W, strain dia2, hits give low values 1.01 | locus YOR083W, strain WHI5 (second series), hits give low values 0.978 | locus YOR083W, strain WHI5, hits give low values 1.05 | locus YOR106W, strain vam3, hits give low values 1.06 | locus YOR136W, strain idh2, hits give low values 1.03 | locus YOR144C, strain elg1, hits give low values 1.05 | locus YOR184W, strain ser1, hits give low values 1.08 | locus YOR231W, strain MKK1, hits give low values 1 | locus YOR265W, strain rbl2, hits give low values 1.01 | locus YOR270C, strain vph1, hits give low values 1.04 | locus YOR290C, strain snf2, hits give low values 1.03 | locus YOR316C, strain cot1, hits give low values 1.04 | locus YPL051W, strain arl3, hits give low values 1.02 | locus YPL055C, strain LGE1, hits give low values 1 | locus YPL078C, strain atp4, hits give low values 0.991 | locus YPL106C, strain sse1, hits give low values 1.04 | locus YPL240C, strain hsp82, hits give low values 1 | locus YPL256C, strain CLN2, hits give low values 0.992 | locus YPR119W, strain clb2, hits give low values 1.03 | locus YPR141C, strain kar3, hits give low values 1.01 | locus YPR163C, strain tif3, hits give low values 1.02 | locus YPR167C, strain met16, hits give low values 1.02 | strain wtn01, hits give low values 1.06
active: locus YKL085W, strain MDH1 (second series), hits give low values 1.08 [resistant] | locus YKL085W, strain MDH1, hits give low values 1.08 [resistant]
